# According to PubChem BioAssay (NCATS):
# Inconclusive results are not listed. Where a call stands in place of a potency, no number is given. Values without a mark were called inactive. The source made the active and inactive calls. Unless noted, calls follow the shape of the dose curve; as a rule, active = well fitted curve in the direction sought with a large enough effect; inconclusive = small, poorly fitted or top-dose-only effect, or another doubt; inactive = no such curve, though single readings can be large; an effect the other way counts as inactive or inconclusive.
# Columns and labels:
# [1] = target: Calcium and integrin-binding protein 1 (Homo sapiens) (UniProt Q99828); assay: Validation qHTS for Identification of Calcium Integrin Binding protein 1 (CIB1) Competitor (AID 1508618)
# Procedure, shortened: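 CIB1-GST (1 uM final) in 5 mM HEPES pH 7.4, 125 mM NaCl, 5 mM CaCl2, 0.01% Tween20 was preincubated 15 min at room temperature with compound (up to 114 uM), then FITC-alphaIIb peptide (100 nM) added for 15 min; fluorescence polarization read.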
# [2] = target: Calcium and integrin-binding protein 1 (Homo sapiens) (UniProt Q99828); assay: Primary qHTS for Identification of Calcium Integrin Binding Protein 1 (CIB1) Competitor (AID 1508620);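 also: GST tagged CIB1 binding a fluorescein labelled alphaIIb integrin peptide tracer; top concentration of the series differs between compounds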
# Procedure, shortened: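 Fluorescence polarization competition: GST-tagged CIB1 (1 uM final) preincubated with compound 15 min at room temperature, then FITC-labelled alphaIIb peptide (100 nM final) added. After 15 min at room temperature, polarization read at Ex 480/Em 540.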
# [3] = Primary qHTS for small molecule stabilizers of the endoplasmic reticulum resident proteome: Secreted ER Calcium Modulated Protein (SERCaMP) assay (AID 1508630)
# Procedure, shortened: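 GLuc-SERCaMP-expressing SH-SY5Y cells, pretreated 16 h with compound, are challenged with thapsigargin to empty ER calcium stores; after 4 h, coelenterazine is added directly to the medium and luminescence is imaged.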
# [4] = A High-Content qHTS Against Drug Library for the Identification of Small Molecules that Inhibit DYT1 Early Onset Primary Dystonia-Associated Cell Pathology (AID 1645839; calls by dose curve; also: series mostly up to about 46 µM)
# Procedure, shortened: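 Flp-In T-REx 293 cells with tetracycline-inducible EGFP-delE hTOR1A (WT EGFP-hTOR1A as reference), 800 cells/well; compound added with tetracycline, 48 h at 37 C. Fixed, permeabilized cells imaged; %pathology (punctate TorsinA) primary, cell count counterscreen.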
# [5] = target: Cytochrome P450 2D6 (Homo sapiens) (UniProt P10635); assay: Cytochrome P450 family 2 subfamily D member 6 (CYP2D6) small molecule antagonists: luciferase biochemical (cell-free) qHTS assay (AID 1645840; active = well fitted curve in the direction sought with a large enough effect in the repeat runs; an effect the other way counts as inactive or inconclusive; also: nearly all actives have a fitted effect of over 55% in size; also: potency is read from the fitted curve at half-maximal effect)
# Procedure, shortened: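 P450-Glo luminescent screen: recombinant CYP2D6 enzyme–proluciferin substrate mix preincubated with compound 10 min at room temperature, then NADPH regeneration added for 1 h at room temperature. Detection reagent added for 20 min; luciferin light read as relative luminescence units.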
# [6] = Counterscreen qHTS for small molecule stabilizers of the endoplasmic reticulum resident proteome: GLuc-NoTag assay (AID 1508627);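 also: SH-SY5Y cells given compound then 100 nM thapsigargin to empty ER calcium; series mostly up to about 76 µM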
# Procedure, shortened: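 SH-SY5Y cells stably expressing constitutively secreted GLuc without SERCaMP tag, exposed to compound for 19 hr, then to 100 nM thapsigargin for 4 hr at 37C. Medium luciferase was read by coelenterazine luminescence without lysis.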
# [7] = Cell Viability qHTS for small molecule stabilizers of the endoplasmic reticulum resident proteome (AID 1508629); conditions: cell viability counter-screen, 100 nM thapsigargin for final 4 h;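 also: compound exposure about 46 h in total before the viability read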
# Description: Assay Provider: Brandon K. Harvey Ph.D.
# National Institute on Drug Abuse, National Institutes of Health, Baltimore, MD
# Endoplasmic reticulum (ER) dysregulation is associated with human pathologies including neurodegenerative, cardiovascular, muscular, and diabetic conditions. Maintenance of ER calcium is critical for functions of the ER and its depletion can lead to loss of ER resident proteins, in a process termed exodosis. Therapeutic compounds capable of attenuating the redistribution of ER proteins under pathological conditions may slow or stop disease progression. To identify such compounds, we performed a quantitative high-throughput screen (qHTS) using the SERCaMP assay, which monitors secretion of ER resident proteins triggered by calcium depletion.
# SERCaMP was initially developed as a reporter of ER calcium homeostasis using a Gaussia luciferase with a modified signal peptide and carboxy-terminus (GLuc-SERCaMP), modifications that confer secretion of the reporter in response to ER calcium depletion (Henderson et al., 2014). The assay was used to screen 9,501 compounds, including a collection of drugs approved by the FDA (US), EMA (EU), NHI (Japan), and HC (Canada) regulatory agencies (Huang et al., 2011). Since the SERCaMP reporter reflects the exodosis phenomenon (Trychta et al., 2018a), compounds identified in the screen have the potential to prevent exodosis by different mechanisms such as stabilizing ER calcium or augmenting ERS retrieval.
# 1. Henderson, M.J., Wires, E.S., Trychta, K.A., Richie, C.T., and Harvey, B.K. (2014). SERCaMP: a carboxy-terminal protein modification that enables monitoring of ER calcium homeostasis. Mol Biol Cell 25, 2828-2839.
# 2. Huang, R., Southall, N., Wang, Y., Yasgar, A., Shinn, P., Jadhav, A., Nguyen, D.T., and Austin, C.P. (2011). The NCGC pharmaceutical collection: a comprehensive resource of clinically approved drugs enabling repurposing and chemical genomics. Sci Transl Med 3, 80ps16.
# 3. Trychta, K.A., Back, S., Henderson, M.J., and Harvey, B.K. (2018a). KDEL Receptors Are Differentially Regulated to Maintain the ER Proteome under Calcium Deficiency. Cell Rep 25, 1829-1840 e1826.
# SEQUENCE No. (1, 2, 3, etc.); […] (e.g., Cells, Incubation, Reagent, etc.); VALUE and DESCRIPTION.
# 1; Reagent; 5 uL; 1000 SH-SY5Y cells per wells
# 3; Compound; 23 nL; Control inhibitor / compound library
# 5; Reagent; 100 nM; Thapsigargin
# 7; Reagent; 5 uL; CellTiter-Glo (Promega)
# 8; Time; 10 min; room temperature
# 9; Detection; Luminescence; ViewLux imaging system
# NOTES (numbers refer to sequence above)
# 1; SH-SY5Y human neuroblastoma cells stably expressing GLuc-SERCaMP (SH-SY5Y-GLuc-ASARTDL) cells were seeded in 1,536 well white tissue culture treated plates (Corning, Cat# 7464) in DMEM-high glucose-sodium pyruvate (ThermoFisher Scientific, Cat #10569) supplemented with 10% bovine growth serum (Hyclone), 10 U/ml penicillin (Gibco), 10 ug/ml streptomycin (Gibco), and 20 mM HEPES.
# 2; Assay plates were incubated for 5 hr at 37C in a humidified incubator containing 5% CO2.
# 3; qHTS libraries (23 nl, final concentrations of 1.53 uM, 7.67 uM, 38.3 uM) or controls (neutral control: DMSO, positive control: dantrolene) were added using a Kalypsis pin-tool Robotic System equipped with 1536 pinheads.
# 4; Cells were then incubated for 42 hours at 37C, 5% CO2.
# 5; Thapsigargin was added at 100 nM to deplete ER calcium stores.
# 6; Cells were incubated for 4 hr (37C, 5% CO2).
# 7; Cell viability was measured using the CellTiter-Glo Luminescent Cell Viability Assay (Promega). Briefly, an equal volume of reagent was added to each well. Plates were rotated for 2 min.
# 8; Assay plates were incubated for 10 min at room temperature.
# 9; Luminescence was measured using a ViewLux CCD imaging system (Perkin Elmer) equipped with clear filters.
# [8] = Confirmatory qHTS for small molecule stabilizers of the endoplasmic reticulum resident proteome: Secreted ER Calcium Modulated Protein (SERCaMP) assay (AID 1508628); also: series mostly up to about 76 µM; nearly all actives have a fitted effect of over 40% in size
# Procedure, shortened: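 SH-SY5Y cells stably expressing GLuc-SERCaMP, treated 16 h with compound (primary 1.53, 7.67, 38.3 uM; confirmation 11 concentrations, up to 76.6 uM), then 100 nM thapsigargin for 4 h. Secreted Gaussia luciferase in medium read by coelenterazine luminescence.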
# Calcium and integrin-binding protein 1 (Homo sapiens), sequence (Q99828 whole entry, looked up): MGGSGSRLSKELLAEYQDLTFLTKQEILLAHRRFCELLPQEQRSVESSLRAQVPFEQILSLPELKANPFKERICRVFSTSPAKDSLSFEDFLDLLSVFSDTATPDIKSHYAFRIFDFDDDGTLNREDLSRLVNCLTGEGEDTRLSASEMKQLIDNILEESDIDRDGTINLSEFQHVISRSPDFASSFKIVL
# Cytochrome P450 2D6 (Homo sapiens), sequence (P10635 whole entry, looked up): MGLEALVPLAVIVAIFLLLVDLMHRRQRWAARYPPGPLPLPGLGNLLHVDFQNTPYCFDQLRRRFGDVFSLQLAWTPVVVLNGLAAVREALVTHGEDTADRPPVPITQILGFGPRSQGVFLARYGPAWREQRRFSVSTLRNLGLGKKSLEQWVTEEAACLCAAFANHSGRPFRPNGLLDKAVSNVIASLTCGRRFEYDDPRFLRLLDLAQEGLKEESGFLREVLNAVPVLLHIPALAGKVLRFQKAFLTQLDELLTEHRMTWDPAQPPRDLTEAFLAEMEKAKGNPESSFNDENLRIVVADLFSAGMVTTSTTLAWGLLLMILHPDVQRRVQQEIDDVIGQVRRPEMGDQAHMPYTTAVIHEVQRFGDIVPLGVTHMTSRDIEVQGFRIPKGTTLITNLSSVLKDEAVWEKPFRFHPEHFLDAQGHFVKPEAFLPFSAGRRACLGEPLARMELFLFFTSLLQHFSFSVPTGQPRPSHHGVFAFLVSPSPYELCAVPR
compound,measurement,setting,value
Cc1cccc(-c2[nH]c(C(C)(C)C)nc2-c2ccc3nccnc3c2)n1,Potency,[1],inactive
same,outcome,[2],inactive
same,Potency,[3],inactive
CCOC(=O)C1=C[C@]2(CC)CCCN3CCc4c(n1c1ccccc41)[C@@H]32,Potency,[1],inactive
same,outcome,[2],inactive
same,Potency,[3],inactive
same,Potency,[4],inactive
same,Potency,[5],4.9 µM (active)
CCCCNc1cc(C(=O)O)cc(S(N)(=O)=O)c1Oc1ccccc1,Potency,[1],inactive
same,outcome,[2],inactive
same,Potency,[3],inactive
same,Potency,[4],inactive
NS(=O)(=O)c1cc2c(cc1Cl)NC=NS2(=O)=O,Potency,[1],inactive
same,outcome,[2],inactive
same,Potency,[3],inactive
Oc1ccc(C2CNCCc3c2cc(O)c(O)c3Cl)cc1 (stereo not given),Potency,[1],inactive
same,outcome,[2],inactive
same,Potency,[6],inactive
same,max response,[7],-10.9%
same,Potency,[3],inactive
same,Potency,[4],inactive
O=C1CCC(N2C(=O)c3ccccc3C2=O)C(=O)N1 (stereo not given),Potency,[1],inactive
same,outcome,[2],inactive
same,Potency,[3],inactive
same,Potency,[4],inactive
same,Potency,[5],15.5 µM (active)
NC(N)=NC(=O)c1nc(Cl)c(N)nc1N,Potency,[1],inactive
same,outcome,[2],inactive
same,Potency,[3],inactive
same,Potency,[4],inactive
same,Potency,[5],inactive
Cc1[nH]c(=O)c(C#N)cc1-c1ccc2nccn2c1,Potency,[1],inactive
same,outcome,[2],inactive
same,Potency,[6],inactive
same,max response,[7],9.8%
same,Potency,[3],inactive
same,Potency,[4],inactive
same,Potency,[5],inactive
COc1cc(Nc2ncc3c(n2)-c2ccc(Cl)cc2C(c2c(F)cccc2OC)=NC3)ccc1C(=O)O,outcome,[2],inactive
Cc1n[nH]c(C)c1Cc1sc2c(c1C(=O)N1C[C@H](O)CO1)c(=O)n(C)c(=O)n2CC(C)C,outcome,[2],inactive
O=C1CCc2cc(OCCCCc3nnnn3C3CCCCC3)ccc2N1,Potency,[1],inactive
same,Potency,[3],inactive
same,Potency,[4],inactive
same,Potency,[5],inactive
CC(C)(C)NCC(O)c1ccc(O)c(CO)c1 (stereo not given),Potency,[1],inactive
same,Potency,[4],inactive
same,Potency,[5],inactive
CNC(=O)c1ccc(C)c(-n2c(C)cc(OCc3ccc(F)cc3F)c(Br)c2=O)c1,outcome,[2],inactive
CN(C)c1ccc(Nc2nc(N)n(C(=O)c3c(F)cccc3F)n2)cc1,outcome,[2],inactive
O=C(O)COCCN1CCN(C(c2ccccc2)c2ccc(Cl)cc2)CC1 (stereo not given),Potency,[1],inactive
same,Potency,[4],inactive
CN(C)c1ccc(C2Nc3ccc4ccccc4c3C3=C2C(=O)CC(C)(C)C3)cc1Br (stereo not given),outcome,[2],inactive
same,Potency,[3],inactive
COc1cc2c(cc1OC)CN(CCc1ccc(NC(=O)c3cccc4c(=O)c5cccc(OC)c5[nH]c34)cc1)CC2,outcome,[2],inactive
same,Potency,[3],inactive
Cc1ccccc1C(OCCN(C)C)c1ccccc1 (stereo not given),Potency,[1],inactive
same,Potency,[6],inactive
same,Potency,[3],inactive
same,Potency,[4],inactive
Fc1ccc(Cl)cc1-c1nc(Nc2ccncc2)c2nccnc2n1,outcome,[2],inactive
CCn1cc(C(=O)O)c(=O)c2cc(F)c(N3CCNC(C)C3)c(F)c21 (stereo not given),Potency,[1],inactive
same,outcome,[2],inactive
same,Potency,[4],inactive
same,Potency,[5],inactive
Nc1nc2c(ncn2COCCO)c(=O)[nH]1,Potency,[1],inactive
same,Potency,[6],inactive
same,Potency,[8],inactive
same,max response,[7],1.71%
same,Potency,[3],inactive
same,Potency,[4],inactive
same,Potency,[5],inactive
Cc1cc(Nc2nc(N[C@@H](C)c3ncc(F)cn3)ncc2Cl)n[nH]1,outcome,[2],inactive
CCCn1c(=O)c2[nH]c(C34CC5CC3C[C@@H](C5)C4)nc2n(CCC)c1=O,outcome,[2],inactive
same,Potency,[3],inactive
Cc1cccc(-c2nn(C(=S)Nc3ccccc3)cc2-c2ccnc3ccccc23)n1,outcome,[2],inactive
same,Potency,[3],inactive
CC(C)(Sc1ccc(CCN(CCCCC2CCCCC2)C(=O)NC2CCCCC2)cc1)C(=O)O,outcome,[2],inactive
same,Potency,[6],inactive
same,Potency,[3],inactive
c1ccc(-c2nn3c(c2-c2ccnc4cc(OCCN5CCOCC5)ccc24)CCC3)nc1,outcome,[2],inactive
same,Potency,[3],inactive
O=NN(CCCl)C(=O)NCCCl,Potency,[1],inactive
same,Potency,[3],inactive
NC(=O)c1cnccn1,Potency,[1],inactive
same,Potency,[4],inactive
same,Potency,[5],inactive
CCc1cncnc1N1CCN(Cc2nc3ccc(C(F)(F)F)cc3[nH]2)CC1,Potency,[1],inactive
same,outcome,[2],inactive
same,Potency,[3],inactive
same,Potency,[5],0.107 µM (active)
NCCc1ccc(O)c(O)c1,Potency,[1],inactive
same,Potency,[3],inactive
same,Potency,[4],inactive
same,Potency,[5],inactive
O=C(C=Cc1ccc(/C=C/C(=O)Nc2ccc(C3=NCCN3)cc2)cc1)Nc1ccc(C2=NCCN2)cc1,outcome,[2],inactive
same,Potency,[3],inactive
COc1ccccc1[C@H](c1cccc2ccccc12)[C@@](C)(C#N)C(=O)N1CCC(c2cccc(C(F)(F)F)c2)CC1,outcome,[2],inactive
NNCCc1ccccc1,Potency,[1],inactive
same,Potency,[3],inactive
same,Potency,[4],inactive
same,Potency,[5],5.49 µM (active)
CS(=O)(=O)c1cccc(CNc2nc(Nc3ccc4c(c3)CCC(=O)N4)ncc2C(F)(F)F)c1,Potency,[1],inactive
same,Potency,[5],inactive
CO[C@@H]1[C@H](N(C)C(=O)c2ccccc2)C[C@H]2O[C@]1(C)n1c3ccccc3c3c4c(c5c6ccccc6n2c5c31)C(=O)NC4,outcome,[2],inactive
same,Potency,[3],inactive
Nc1ncnc2nc(-c3ccc(N4CCOCC4)nc3)cc(-c3cccc(Br)c3)c12,outcome,[2],inactive
CCN(CC)CCCC(C)Nc1nc(C)cc(Nc2ccc3nc(C)cc(N)c3c2)n1 (stereo not given),outcome,[2],inactive
same,Potency,[3],inactive
O=C(C1CC1)N1CC[C@@H](Cn2c(-c3ccc(-c4ccc5occc5c4)cc3)nc3cnccc32)C1,outcome,[2],inactive
same,Potency,[3],inactive
CC[C@H](Nc1ncnc2nc[nH]c12)c1nc2cccc(F)c2c(=O)n1-c1ccccc1,outcome,[2],inactive
Cc1c(CN2CCN(C(=O)C(C)C)CC2)sc2c(N3CCOCC3)nc(-c3cnc(N)nc3)nc12,outcome,[2],inactive
same,Potency,[3],inactive
CS(=O)(=O)Oc1ccc2c(NC(N)=O)c(C(=O)c3ccc(Cl)cc3Cl)oc2c1,outcome,[2],inactive
C[C@H](NC(=O)Cc1cc(F)cc(F)c1)C(=O)N[C@@H]1C(=O)N(C)c2ccccc2-c2ccccc21,outcome,[2],inactive
NCCCC(N)(C(=O)O)C(F)F (stereo not given),Potency,[1],inactive
same,Potency,[3],inactive
same,Potency,[4],inactive
CCN(c1ccccc1)c1cc(NC)[n+](C)c(C)n1,outcome,[2],inactive
same,Potency,[3],inactive
CC1(C)SCCN(S(=O)(=O)c2ccc(OCC#CCO)cc2)[C@@H]1C(=O)NO,outcome,[2],inactive
same,Potency,[3],inactive
Cn1cnc2c(F)c(Nc3ccc(Br)cc3Cl)c(C(=O)NOCCO)cc21,outcome,[2],inactive
same,Potency,[3],inactive
same,Potency,[4],inactive
same,Potency,[5],inactive
COc1ccc(-c2oc3cc(OC)ccc3c2C(=O)c2ccc(C#N)cc2)cc1,Potency,[3],inactive
COc1ccc(CCN2CCN(CCCc3ccccc3)CC2)cc1OC,outcome,[2],inactive
same,Potency,[3],inactive
same,Potency,[5],8.49 µM (active)
